From PubChem BioAssay (NCATS)
Results filed as inconclusive are left out. Active and inactive are the calls of the source. Calls follow the shape of the dose curve; as a rule, active = well fitted curve in the direction sought with a large enough effect; inconclusive = small, poorly fitted or top-dose-only effect, or another doubt; inactive = no such curve, though single readings can be large or run the other way.

test: qHTS Assay for Identifying Gametocytocidal Compounds (AID 743244);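 as to max response: actives lower the fluorescent signal which means gametocytes are killed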; details: P. falciparum 3D7 stage III-V gametocytes, alamarBlue, 72 h; max response: stronger effect = lower value
Source text: Malaria cases and deaths have dropped 50% in 29 countries since 2000 due to the combined effects of long-lasting insecticidal bednets, indoor residual spraying, and artemisinin-based combination therapies (ACTs). This success has raised hopes for malaria eradication and consequently stimulated interest in developing new reagents that block gametocyte transmission such as novel and safe gametocytocidal drugs. However, previous drug development efforts have focused primarily on the asexual parasites that cause symptoms, but not malaria transmission. Consequently, patients can remain infectious for weeks after the clearance of asexual parasites and clinical symptoms. To be transmitted from person to person via a mosquito, the parasites must switch from asexual to sexual development and produce male and female gametocytes. Malaria gametocytes consist of five stages (I, II, III, IV and V). The late stage gametocytes (III, IV and V) are difficult to be cultured in vitro and the long lifespan of mature gametocytes allows them being transmitted from host to mosquitoes unless they are completely eliminated by gametocytocidal agents. To identify gametocytocidal compounds which are capable of killing late stage P. falciparum gametocytes, a high throughput gametocyte viability assay was employed. This assay uses oxidoreduction indicator, alamarBlue, as a general measure of metabolic activity of gametocytes. Within live cells, the nonfluorescent resazurin is reduced to resorufin, a bright red fluorescence dye. Fluorescence decreases upon treatment of gametocytocidal compounds. P. falciparum gametocyte (3D7 strain) was used in this study.
The 1536-well gametocycidal viability assay was based on the previous method of Tanaka et al. Stage III-V gametocytes were tested against three compound libraries, including 4265 compounds from NCGC pharmaceutical collection, 400 from Malaria Box library, and 550 from an internal collection of kinase inhibitors. Briefly, 2.5 ul/well incomplete medium was dispensed into each well of 1,536-well plates using the Multidrop Combi followed by 23 nl compound transferring using the NX-TR Pintool (WAKO Scientific Solutions, San Diego, CA). Then, 2.5 ul/well of gametocytes was dispensed with a seeding density of 20,000 cells/well using the Multidrop Combi. The assay plates were incubated for 72 h at 37C with 5% CO2. After addition of 5 ul/well of 2X AlamarBlue dye (Life Technologies, cat. no. DAL1100), the plates were incubated for 24 h at 37C with 5% CO2 and then were read in a fluorescence detection mode (Ex = 525 nm, Em = 598 nm) on a ViewLux plate reader (PerkinElmer).
% is scaled to controls: 0 for no effect and ±100 for the full control effect; potency is read from the fitted curve at half-maximal effect.

SMILES | max response | Potency
CCCCCCCN(CC)CCCC(O)c1ccc(NS(C)(=O)=O)cc1 (stereo not drawn) | -2.04% (inactive) | –
Nc1ccn(C[C@@H](CO)OCP(=O)(O)O)c(=O)n1 | 0.0749% (inactive) | –
C#CCC(Cc1cnc2nc(N)nc(N)c2n1)c1ccc(C(=O)N[C@@H](CCC(=O)O)C(=O)O)cc1 (stereo partly drawn) | 4% (inactive) | –
CCCCCCCCCCCCCCCC(=O)OC[C@@H](NC(=O)C(Cl)Cl)[C@H](O)c1ccc([N+](=O)[O-])cc1 | 5.04% (inactive) | –
Cn1c(Nc2ccc(C(F)(F)F)cc2)nc2cc(Oc3ccnc(-c4ncc(C(F)(F)F)[nH]4)c3)ccc21 | – | 23.5 µM (active)
Nc1ccn(C2CO[C@H](CO)O2)c(=O)n1 (stereo partly drawn) | 19.9% (inactive) | –
COC(=O)C1C2CC3c4[nH]c5cc(OC)ccc5c4CCN3CC2CC(OC(=O)c2cc(OC)c(OC)c(OC)c2)C1OC (stereo not drawn) | – | 42.9 µM (active)
Cc1ccccc1C(=O)Nc1ccc(C(=O)N2CCCC(O)c3cc(Cl)ccc32)c(C)c1 (stereo not drawn) | 1.39% (inactive) | –
CN[C@H](CC(C)C)C(=O)N[C@H]1C(=O)N[C@@H](CC(N)=O)C(=O)N[C@@H]2C(=O)N[C@H]3C(=O)N[C@H](C(=O)N[C@H](C(=O)O)c4cc(O)cc(O)c4-c4cc3ccc4O)[C@H](O)c3ccc(c(Cl)c3)Oc3cc2cc(c3O[C@@H]2O[C@H](CO)[C@@H](O)[C@H](O)[C@@H]2O[C@H]2C[C@](C)(N)[C@H](O)[C@H](C)O2)Oc2ccc(cc2Cl)[C@H]1O | -6.25% (inactive) | –
COc1cc2c(cc1OC)[C@@H]1C(=O)c3ccc4c(c3O[C@@H]1CO2)C=CC(C)(C)O4 | -5.53% (inactive) | –
N#Cc1ccc(COC[C@H]2O[C@@H](n3c(NCc4ccc(Cl)c(Cl)c4)nc4c(N)ncnc43)[C@@H](O)[C@@H]2O)cc1 | -16.6% (inactive) | –
O=c1[nH]c(=O)n([C@H]2C[C@@H](O)[C@@H](CO)O2)cc1C=CBr | 30.7% (inactive) | –
COc1ccc2cc([S+]([O-])Cc3ncc(C)c(OC)c3C)nc2c1 | 2.05% (inactive) | –
